Among the test systems are T-47D breast; BT-549 breast; MDA-MB-435 melanoma; MCF7 breast; HCT-116 colon; HCC-2998 colon; KM12 colon; SW-620 colon.
Holding throughout (assay): NCI-60 one-dose screen, 48 h (100 = growth as untreated, 0 = no growth, -100 = all killed)
Settings in all cases: 10 µM unless noted

Our source for the growth values is PubChem BioAssay (NCI).

SMILES strings stand for the structures. About 83,000 compounds went through this panel and 20% of them were active in at least one assay; those are over-represented in the sample as a whole.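 For each line, cells grew in 96-well plates with the test compound present at a single concentration for 48 hours.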 Values without a mark were called inactive. Activity calls are given as the source filed them. The calls were made as follows: active = growth percent below 10; inactive = the rest.

Take `O=C(/C=C/Nc1ccc(S(=O)(=O)Nc2ncccn2)cc1)c1ccc(N=Cc2c(O)[nH]c3ccccc23)cc1`: the growth with T-47D breast was 93.1%; in the assay on BT-549 breast, 101%; in the assay with MDA-MB-435 melanoma, 100%; in the assay on MCF7 breast it was 87.4%; with HCT-116 colon it was 111%; in the assay with HCC-2998 colon it was 109%. Further, in the assay with KM12 colon, the growth is 37.3%.

As for `CCN(CC)c1ccc(/C=N/NC(=O)c2ccc(NS(C)(=O)=O)cc2)cc1`, the growth is 27.4% with T-47D breast; 28.4% in the assay with BT-549 breast; 37.3% in the assay with MDA-MB-435 melanoma; 40.5% with SW-620 colon; 9.25% (active) in the assay with MCF7 breast; 45.7% in the assay on HCC-2998 colon. In the assay with KM12 colon, the growth was 18.1%.

`O=[N+]([O-])c1ccc(NC(=S)NNC(=S)Nc2ccc(F)cc2)cc1`: the growth was 74.1% in the assay on T-47D breast; 97.1% in the assay on BT-549 breast; 91% in the assay with MDA-MB-435 melanoma; 91.5% with SW-620 colon; 82% in the assay on MCF7 breast; 85.5% in the assay with HCC-2998 colon. For the same compound, the growth in the assay on KM12 colon is 80.4%.

In the case of `Cc1ccc(S(=O)(=O)NCCCNc2nc(Nc3ccc(N4CCN(C)CC4)cc3)nc3ccsc23)cc1`, the growth is 17.2% in the assay on T-47D breast; -1% (active) with BT-549 breast; 0.595% (active) in the assay with MDA-MB-435 melanoma; 19% with MCF7 breast; 5.69% (active) in the assay on HCT-116 colon; 27.3% with HCC-2998 colon. Further, the growth in the assay with KM12 colon is 35.8%.

With `CCOC(=O)c1cccc(NC2=C(Cl)C(=O)c3nc(C)ccc3C2=O)c1`, the growth with T-47D breast was 56.4%; in the assay with BT-549 breast it was 121%; with MDA-MB-435 melanoma, 108%; in the assay on SW-620 colon it was 84.3%; with MCF7 breast, 76%; in the assay on HCC-2998 colon, 122%. For the same compound, the growth in the assay on KM12 colon was 105%.

For `Cc1ccc2c(n1)C(=O)C(Cl)=C(Nc1cc(C(F)(F)F)cc(C(F)(F)F)c1)C2=O`, the growth with T-47D breast is -9.18% (active); in the assay on BT-549 breast, 115%; in the assay on MDA-MB-435 melanoma, 93.8%; in the assay on MCF7 breast it was -24.9% (active); with HCT-116 colon it was 42%; in the assay with HCC-2998 colon, 96.5%. In addition, the growth with KM12 colon was 97%.

With `Cc1[nH]c(C(=O)Nc2ccc(C(=O)NCC3CCNCC3)cc2OC(C)C)c(Cl)c1Cl`, the growth in the assay with T-47D breast was 77.6%; in the assay on BT-549 breast, 92.6%; with MDA-MB-435 melanoma it was 72.2%; in the assay on SW-620 colon, 33.6%; in the assay with MCF7 breast it was -76.3% (active); with HCC-2998 colon it was 55.3%. Besides, the growth in the assay on KM12 colon is 56%.

With `COc1ccc(-c2cc(-c3ccc(N(C)C)cc3)n3c(n2)nc2ccccc23)cc1`, the growth in the assay with T-47D breast is 2.27% (active); in the assay on BT-549 breast it was 40.1%; in the assay on MDA-MB-435 melanoma, 74.3%; in the assay with SW-620 colon, 76.9%; with MCF7 breast, 40.7%; in the assay on HCC-2998 colon, 84.2%. Besides, the growth with KM12 colon is 62.3%.

With `CNC(=O)c1cc(-n2ccc3cc(NC(=O)Nc4ccc(N5CCN(C)CC5)c(C(F)(F)F)c4)ccc32)ccn1`, the growth in the assay with T-47D breast is 87.4%; with BT-549 breast it was 95.1%; in the assay with MDA-MB-435 melanoma, 22.5%; in the assay on SW-620 colon, 21.5%; with MCF7 breast, -23.9% (active); in the assay on HCC-2998 colon, 92.3%. The growth in the assay with KM12 colon is 30.5%.

Regarding `COc1ccc([C@H]2C(=O)N(c3cc(OC)c(OC)c(OC)c3)[C@@H]2c2ccc(OC)c(O)c2)cc1`, the growth in the assay with T-47D breast is 90.5%; in the assay on BT-549 breast, -28.2% (active); in the assay with MDA-MB-435 melanoma, -6.94% (active); with MCF7 breast it was 14%; in the assay on HCT-116 colon it was 6.05% (active); in the assay with HCC-2998 colon, 13.3%. For the same compound, the growth in the assay with KM12 colon is 12.4%.

For the compound `N#Cc1c(-c2ccc(Br)cc2)cc(-c2c[nH]c3ccccc23)nc1N`, the growth is 29.7% in the assay with T-47D breast; 32.1% in the assay with BT-549 breast; 0.353% (active) in the assay on MDA-MB-435 melanoma; 27.8% with SW-620 colon; 18.5% in the assay with MCF7 breast; 60.3% in the assay on HCC-2998 colon. In the assay on KM12 colon, the growth is 28%.

With `C[C@]12CC[C@H]3[C@@H](CC=C4C[C@@H](O)CC[C@@]43C)[C@@H]1CC[C@@H]2[C@](C)(O)CCc1cccnc1`, the growth in the assay on T-47D breast is 36.3%; in the assay on BT-549 breast, 47.7%; in the assay with MDA-MB-435 melanoma, 64%; with MCF7 breast, 35.2%; in the assay with HCT-116 colon, 51.9%; with HCC-2998 colon it was 86.7%. For the same compound, in the assay on KM12 colon, the growth is 70.2%.

`O=C1[C@@H]2Cc3c([nH]c4ccccc34)[C@H](c3ccc(Cl)cc3)N2C(=O)CN1C1CCN(Cc2ccccc2)CC1`: the growth was 74.5% with T-47D breast; 72.1% with BT-549 breast; 54.8% in the assay on MDA-MB-435 melanoma; 16.2% with MCF7 breast; 25.5% in the assay with HCT-116 colon; 51.4% in the assay with HCC-2998 colon. For the same compound, in the assay on KM12 colon, the growth was 57.6%.

For `COc1ccccc1Cn1cc(C#N)c(N)c1C(=O)c1ccc(Br)cc1`, the growth in the assay with T-47D breast was 74.1%; with BT-549 breast, 103%; in the assay on MDA-MB-435 melanoma, 94.4%; in the assay with SW-620 colon, 100%; in the assay with MCF7 breast, 91.5%; in the assay on HCC-2998 colon, 103%. Besides, in the assay with KM12 colon, the growth is 96.5%.

In the case of `Cc1[nH]c(C(=O)Nc2ccccc2OCc2cccc(C(=O)NC3CCCNC3)c2)c(Cl)c1Cl` (configuration not stated), the growth is -9.08% (active) in the assay with T-47D breast; 98.8% in the assay on BT-549 breast; -80.2% (active) in the assay with MDA-MB-435 melanoma; -68.8% (active) with SW-620 colon; -77.8% (active) with MCF7 breast; -90% (active) with HCC-2998 colon. The growth in the assay on KM12 colon was -78.4% (active).

In the case of `CC1CCN(CC(=O)Nn2c(COc3ccccc3)nc3ccccc3c2=O)CC1`, the growth in the assay with T-47D breast is 67.8%; with BT-549 breast it was 97.9%; in the assay on MDA-MB-435 melanoma it was 5.85% (active); with SW-620 colon, 57.2%; in the assay with MCF7 breast, 42.4%; with HCC-2998 colon, 89.9%. For the same compound, the growth in the assay on KM12 colon is 45%.
